Compound activity: PubChem BioAssay, several laboratories
Anthrax LF prot – Bacillus anthracis LF protease inhibitors, primary screen, biochemical, multiplex microsphere, MLPCN library; Lethal factor (Bacillus anthracis), P15917; multiplex microsphere protease cleavage assay; inhibition, % at 10 µM; 0.12% of 360,000 active; AID 588501, 2011
MazF activator – activators of E. coli MazEF toxin-antitoxin RNase, primary screen, biochemical, fluorescence, uHTS. Endoribonuclease toxin MazF (Escherichia coli (strain K12)), P0AE70. activation, % at 20 µM. AID 504720, 2011. 0.32% of 350,000 active. FAM/BHQ RNA-DNA oligo cleavage fluorescence, 5 h; in the data active = activation above about 50%
Target sequence (P0AE70 whole entry, looked up): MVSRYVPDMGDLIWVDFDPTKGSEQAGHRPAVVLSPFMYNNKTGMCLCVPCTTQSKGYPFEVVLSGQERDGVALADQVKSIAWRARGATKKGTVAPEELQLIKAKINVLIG
BoNT F protease – BoNT/F light chain protease inhibitors, primary screen, biochemical, flow cytometry, MLPCN library; Multiplex microsphere protease cleavage assay; inhibition, % at 10 µM; 0.22% of 360,000 active; in the data active = inhibition above about 35%, passing the limit was not always enough; inconclusive = no clear call, values can overlap the other calls
PriA SSB inh – inhibitors of Klebsiella pneumoniae PriA binding to SSB C-terminal tail, primary screen, biochemical, AlphaScreen; inhibition, % at 33 µM; AlphaScreen SSBct-PriA binding, biotinylated peptide; 0.6% of 430,000 active; PriA–SSB C-terminal tail interaction (Klebsiella pneumoniae); in the data active = inhibition mostly above about 37%, no sharp cut-off; inactive = mostly below about 20%
BoNT A protease – BoNT/A light chain protease inhibitors, primary screen, biochemical, flow cytometry, MLPCN library. Botulinum neurotoxin type A light chain protease (Clostridium botulinum A str. ATCC 3502). multiplex microsphere protease substrate cleavage. inhibition, % at 10 µM. 0.17% of 360,000 active. AID 588499, 2011
Bead autofluor – counter-screen for toxin protease inhibitors: compound fluorescence | compound autofluorescence counterscreen, microsphere flow cytometry; stronger effect = higher value | fluorescence intensity (no concentration beside the values) | 3.1% of 360,000 active; in the data active = fluorescence intensity above about 16000; inconclusive = no clear call, values can overlap the other calls
Hits are given with their value; 0 = inactive; ? = inconclusive; - = no result shown; + = active, no number; ! = not active in a repeat. This is a sample that favours compounds with a hit; in the whole collection about 3.3% have one here. Rule as the data show it, unless noted: active = inhibition above about 30%; inconclusive = no clear call, values can overlap the other calls; inactive = below that.

SMILES	Anthrax LF prot	MazF activator	BoNT F protease	PriA SSB inh	BoNT A protease	Bead autofluor
Cc1ccccc1Cn1cccc1/C=C1/C(=N)N2C=CSC2=NC1=O	0	164	0	0	0	0
O=C1C2CCCN2C(=O)N1CCCN1CCN(c2ccc([N+](=O)[O-])cc2)CC1 (configuration not stated)	0	0	46	0	0	0
Cc1cc(C=C2C(=O)c3ccccc3C2=O)c(C)n1-c1ccc(C(=O)O)cc1	0	0	0	0	0	0
c1ccc(CNc2ncnc3c2cnn3-c2ccccc2)cc1	0	0	0	0	0	16180
O=C(CSc1nnc(SCc2cccc3ccccc23)s1)c1ccc2c(c1)OCO2	0	0	0	0	0	19293
CCCOc1ccc(NC(=O)CC2C(=O)N(CC)C(=S)N2Cc2cccs2)cc1 (configuration not stated)	0	0	0	0	0	21389
CC(C)(C)NS(=O)(=O)c1ccc(NS(C)(=O)=O)cc1	0	0	0	0	?	16636
CC(C)(C)c1ccc(C(=O)N2CCNCC2)cc1	0	0	0	0	0	0
CC(C)(C)C(=O)COC(=O)c1cccc(NC(=O)c2ccco2)c1	0	0	0	0	0	23138
COc1ccc(-n2nc(N)c3c(=O)oc(N(C)C)nc32)cc1	0	0	0	0	0	16554
Cc1cc(NC(=O)c2cccs2)n(-c2nc3c(F)cccc3s2)n1	-	-	-	0	-	-
CCCn1c(=O)c2sc(N3CCCC3)nc2n(CC(=O)Nc2ccccc2C(=O)OCC)c1=O	-	-	-	0	-	-
COc1ccc(C2=NOC(C(=O)NCc3ccc(F)cc3)C2)cc1 (configuration not stated)	0	0	0	0	0	0
C(=C\CSc1ncn[nH]1)/CSc1ncn[nH]1	0	0	0	0	0	20380
O=C(Nc1ccc(N2CCOCC2)cc1)c1ccc(Cl)nc1	0	0	0	0	0	0
CCCCC(=O)N/N=C/c1ccc(Sc2cccc3cccnc23)o1	0	0	0	-	0	0
Cc1ccccc1-c1noc(N)c1C#N	0	0	0	0	0	23456
Oc1ccc(CN2CCC(Cc3ccccc3)CC2)c2cccnc12	-	0	-	62	-	-
COc1cc(OC)cc(-c2nnc(SCc3cccnc3)o2)c1	0	0	0	0	0	0
COc1ccc(C2C3=C(CCCC3=O)Nc3c(-c4ccccc4)c(C)nn32)cc1 (configuration not stated)	0	0	0	0	0	22999
N=C1N(/N=C/c2ccccc2)C(=Nc2ccccc2)C(=S)N1c1ccccc1	0	0	0	-	0	18941
O=C(c1ccc([N+](=O)[O-])cc1Cl)N1CCN(c2ccc(N3CCCCCC3)nn2)CC1	-	-	-	0	-	-
CCOc1ccc(NC(=O)Cn2c(=O)n(CCCCCC(=O)NCc3ccc(F)cc3)c(=O)c3sccc32)cc1	-	-	-	0	-	-
COc1ccc(-c2nc3ccccc3[nH]2)cc1	0	0	0	0	0	0
O=C(c1cn(-c2ccccc2)nc1-c1cccc(Br)c1)N1CCOCC1	0	0	0	0	0	0
SMILES	Anthrax LF prot	MazF activator	BoNT F protease	PriA SSB inh	BoNT A protease	Bead autofluor
CC(NC(=O)NCc1ccccc1)c1ccccc1 (configuration not stated)	-	-	-	0	-	-
O=C(Cn1nc(-c2cccs2)c2sc(N3CCOCC3)nc2c1=O)NC1CCCCC1	-	-	-	0	-	-
CCN1CCCc2cc(CCNC(=O)c3ccc(Br)o3)ccc21	-	-	-	+!	-	-
Clc1ccc(N2CCN(Cc3ccco3)CC2)cc1	0	0	?	0	0	0
C1CCC(Nc2nc(N3CCOCC3)nc(N3CCOCC3)n2)C1	-	-	-	0	-	-
COc1ccc(N(CC(=O)NCC2CCCO2)S(=O)(=O)c2ccc(C)cc2)cc1OC (configuration not stated)	0	0	0	0	0	16225
CN(C)Cc1ccccc1OC(=O)N(C)C	0	0	0	0	0	0
CC1CCc2nc(NC(=O)c3cccc(Br)c3)sc2C1 (configuration not stated)	-	-	-	0	-	-
Cc1ccccc1C(=O)Nc1nnc(-c2ccc3c(c2)CCCC3)o1	-	-	-	0	-	-
O=C(Cn1nc(C(F)F)cc1C(F)F)NNC(=S)Nc1ccc(Cl)cc1	0	0	0	0	0	23616
CCCCOc1ccc(-c2n[nH]c(=S)n2Cc2ccccc2)cc1	0	0	34.5	0	0	0
CCOC(=O)c1cnc(-n2[nH]c(C)c(Cc3ccccc3)c2=O)[nH]c1=O	0	0	0	84	0	0
COc1ccc(N2C(=O)CC(Nc3ccc(C)cc3)C2=O)cc1 (configuration not stated)	0	0	0	0	?	21164
CCOCCCNC(=O)c1ccc(N2CCCC2)c(NS(=O)(=O)c2ccc(C)cc2)c1	0	0	0	0	0	0
O=C(CSc1nnc(-c2ccc(O)cc2)n1Cc1ccco1)N1CCc2ccccc2C1	0	0	0	0	0	16322
CN(C)CCN(C(=O)c1ccco1)C1CCOCC1	-	-	-	0	-	-
Cc1cc(NC(=O)CSc2ccc3nnc(-c4ccc(F)cc4)n3n2)no1	0	0	0	0	0	0
CC(C)NS(=O)(=O)c1ccc(NC(=O)CCc2ccccc2)cc1	0	0	0	0	0	21469
CCCNc1nc(Nc2ccc(C)cc2)nc(N2CCCC2)n1	0	0	0	0	0	16266
Cc1ccc(C)n1Cc1ccc(C(=O)O)cc1	0	0	0	0	0	24761
Cn1cnnc1SCC(=O)c1ccc2c(c1)OCCO2	0	0	0	0	0	16723
CCCc1nn(C)c2c1C(c1cccnc1)C(C#N)=C(N)O2 (configuration not stated)	0	0	0	0	0	23902
O=C(NCCn1ncc2c(N3CCCC3)ncnc21)c1cccs1	-	-	-	0	-	-
Cc1scc(C(=O)N2CCN(S(C)(=O)=O)CC2)c1-c1ccccc1	0	0	0	0	?	24362
O=C(c1sc2ccccc2c1Cl)N(Cc1ccccc1)C1CCS(=O)(=O)C1 (configuration not stated)	-	0	-	0	-	-
COc1cccc(-c2nnc(SCc3cccnc3)o2)c1	0	0	0	0	0	17724
O=C(Nc1cnn(Cc2ccc(Cl)cc2)c1)c1cnccn1	0	0	0	0	0	19189
